Test results published in PubChem BioAssay AID2546 (National Center for Advancing Translational Sciences (NCATS), 2010).
Out of some 310,000 compounds screened, about 11,000 (3.5%) were called active. Inconclusive results (about 8%) are left out. Calls come from the whole dose curve; as a rule, active = well fitted inhibition curve with a large enough effect; inconclusive = small, poorly fitted or top-dose-only effect, or effect the other way; inactive = flat fitted curve, though single readings scatter. The full list was thinned out, with actives kept by preference.

assay: VP16 counterscreen qHTS for inhibitors of ROR gamma transcriptional activity; settings: Drosophila S2 Gal4-VP16 UAS-luciferase, luminescence, 20 h; series mostly up to 53.6 µM; activity, negative = inhibition: at the top concentration;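 note: Gal4-VP16 expression switched on by copper sulfate through the metallothionein promoter; nearly all actives have a fitted effect of over 50% in size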
% is set by controls: 0 for no effect and ±100 for the full control effect; potency is the fitted concentration of half-maximal effect.

SMILES | activity, negative = inhibition | Potency
CCn1c(=O)c2ccccc2n(CC(=O)N2CCCc3ccccc32)c1=O | -5.13% (inactive) | 
CCN(CC)CCn1c(=S)[nH]c2ncccc2c1=O | 7.04% (inactive) | 
COc1ccccc1-c1nnc(SCC(=O)Nc2ccccc2)o1 | -26.6% (inactive) | 
Cc1cc(C)cc(NS(=O)(=O)Cc2ccccc2)c1 | 5.47% (inactive) | 
COc1ccc(C(=O)NC(=S)NC2CCCCC2)cc1 |  | 6.31 µM (active)
Cc1cccc(CS(=O)(=O)c2ncc(Cl)c(C(=O)Nc3ccc(F)cc3)n2)c1 |  | 3.16 µM (active)
CCOC(=O)N1CCN(C(=O)c2ccc3c(=O)n(CCc4ccc(OC)c(OC)c4)c(=O)[nH]c3c2)CC1 | -1.34% (inactive) | 
CC(Oc1ccccc1[N+](=O)[O-])C(=O)N/N=C/c1ccoc1 (stereo not given) | -9.18% (inactive) | 
O=C(CC(=O)Nc1ccc(Cl)c(Cl)c1)N/N=C/c1ccc(O)cc1 | -6.4% (inactive) | 
CCOC(=O)Cc1csc(NC(=O)CN(C)S(=O)(=O)c2ccc3c(c2)CCC(=O)N3)n1 |  | 11.2 µM (active)
O=C(CN1CCN(C(=O)C2CCCO2)CC1)Nc1c(Cl)cccc1Cl (stereo not given) | -7.25% (inactive) | 
COc1ccccc1-c1nnc(NC(=O)c2ccc3ncsc3c2)o1 |  | 0.501 µM (active)
CN(C)/N=C/c1cn(-c2ccccc2)nc1-c1cccnc1 | -6.24% (inactive) | 
Cc1nonc1NC(=O)c1ccccc1Br | -14.3% (inactive) | 
CCOc1ccc(N(CC(=O)Nc2ccccc2F)S(=O)(=O)c2c(C)[nH]c(=O)[nH]c2=O)cc1 | -3.41% (inactive) | 
C=CCCN(C(Cc1ccccc1)C(=O)OC)S(=O)(=O)c1cc(Br)ccc1Br (stereo not given) | -1.68% (inactive) | 
COc1ccc2[nH]c(C(=O)N/N=C/c3cc(OC)c(OC)c(OC)c3)cc2c1 | -4.9% (inactive) | 
C/C(=N\N(C)C)c1ccc(OCCOc2ccc([N+](=O)[O-])cc2)cc1 | -9.15% (inactive) | 

SMILES | activity, negative = inhibition | Potency
Cc1c(NC(=O)Nc2ccccc2)cccc1[N+](=O)[O-] | 23.5% (inactive) | 
Cc1ccc(-c2nn(-c3ccccc3)cc2/C=N/NC(=O)c2ccc3c(c2)OCO3)cc1 | -6.45% (inactive) | 
CC(C)c1ccc(NC(=O)[C@@H](NC(=O)N2CC(=O)Nc3ccccc32)C(C)C)cc1 | 12.5% (inactive) | 
CC(=O)c1ccc(NC(=O)CCNS(=O)(=O)c2cc(Br)cnc2N)cc1 | -9.98% (inactive) | 
Cc1cccc(C(=O)OCC(=O)Nc2ccc(F)cc2)c1 | -3.7% (inactive) | 
CSc1ccccc1NC(=O)c1ccc2c(c1)CCN2S(C)(=O)=O | -7.46% (inactive) | 
O=S(=O)(c1ccc(Br)cc1)c1nc(-c2ccccc2)oc1N1CCOCC1 | 7.68% (inactive) | 
COc1ccc(CC(=O)Nc2nc(-c3ccc(F)c(F)c3)cs2)cc1OC |  | 15.8 µM (active)
COc1cccc(NC(=O)CN(C)C(=O)Cc2ccc(Cl)cc2Cl)c1 | 12.1% (inactive) | 
Cc1cc(NC(=O)c2cnn3cccnc23)n(-c2ccccc2)n1 | -28.7% (inactive) | 
CCOc1cc(NC(=O)c2ccccn2)c(OCC)cc1NC(=O)c1ccc(OC)cc1 | 4.71% (inactive) | 
CCc1nnc(NC(=O)C2CCCN2S(=O)(=O)c2ccccc2)s1 (stereo not given) | 6.92% (inactive) | 
CCc1ccccc1NC1c2ccccc2C(=O)N1c1cccnc1 (stereo not given) | 7.01% (inactive) | 
C=CCNC(=S)NNC(=O)c1cc(Cl)ccc1OC | -14% (inactive) | 
CCOc1ccc(CN2CCN(CCCc3ccccc3)C(CCO)C2)cc1 (stereo not given) | 2.21% (inactive) | 
O=c1[nH]c(/C=C\c2cccc(C(F)(F)F)c2)nc(O)c1[N+](=O)[O-] | -4.83% (inactive) | 
COc1ccc(C(C(=O)NC2CCCC2)N(CCCO)C(=O)Cn2nnc(-c3ccc(C)o3)n2)cc1 (stereo not given) | 0.18% (inactive) | 
